Hit rate of the full screen: of about 2,300 compounds, about 160 (7%) were called active. How the calls were made is not given here. Not all results are given here. Entries that show only a call come without a potency. Potency and affinity values are given separately.
Experiment: Vero cell cytotoxicity, dose response, cytotoxicity control for Vif-APOBEC3G degradation inhibitor project, Vero cells (AID 1117358)
Settings: CellTiter-Glo ATP luminescence, 72 h; series mostly up to 40 µM

Row | SMILES | outcome
1 | Oc1c(C(c2ccccc2)N2CCN(Cc3ccccc3)CC2)sc2ncnn12 (stereo not given) | inactive
2 | CCOc1cc(C2NC(=O)NC(O)(C(F)(F)F)C2C(=O)c2ccccc2)ccc1OC (stereo not given) | inactive
3 | COc1ccc(CSc2nnnn2C)cc1F | inactive
4 | O=C(Nc1ccc2nc(-c3ccco3)c(-c3ccco3)nc2c1)N1CCCCCC1 | inactive
5 | O=C(O)CCN1CCOCC1 | inactive
6 | O=C(O)c1ccc(S(=O)(=O)c2ccc3c(c2)C(=O)N(Cc2ccco2)C3=O)cc1 | inactive
7 | COc1cc(NC(=O)c2nnn(Cc3ccc(SC)cc3)c2N)cc(OC)c1 | inactive
8 | O=C(CN1C(=O)NC2(CCCCCCC2)C1=O)NCc1cccs1 | inactive
9 | COCC(=O)Nc1sc2c(c1C(=O)OC)C(C(=O)OC)CC2 (stereo not given) | inactive
10 | COC(=O)Nc1sc2c(c1C(=O)NCc1ccco1)CCCC2 | inactive
11 | CCOC(=O)c1cc2sc(C)cc2n1CC(=O)N1CCN(C(=O)c2ccco2)CC1 | inactive
12 | O=C(c1ccc2c(c1)OCCO2)C1CCN(C(=O)c2ccc(F)cc2)CC1 | inactive
13 | Cc1cc(C(=O)Nc2c(C)cccc2C)n(-c2ccccc2)n1 | inactive
14 | CN(C)c1ccc(/C=N\NC(=O)c2csnn2)cc1 | inactive
15 | CCOC(=O)C1CCN(S(=O)(=O)c2cccc(-c3cn4cccnc4n3)c2)CC1 | inactive
16 | COc1ccc(C(=O)N2CCCN(C)CC2)cc1S(=O)(=O)N1CCCc2ccccc21 | inactive
17 | COCc1nnc(NC(=O)c2ccc(S(=O)(=O)N(C)C3CCCCC3)cc2)o1 | inactive
18 | Cc1nnc(NC(=O)c2ccc(S(=O)(=O)N(C)Cc3ccccc3)cc2)o1 | inactive
19 | O=C(Nc1ccccc1F)c1ccc(S(=O)(=O)NCC2CCCO2)cc1 (stereo not given) | inactive
20 | CCOC(=O)c1c(-c2cccs2)csc1NC(=O)CC(C)C | inactive

— PubChem BioAssay AID1117358 (Southern Research Institute, 2015)
